ClpP mod: qHTS Assay for Activators of ClpP; purified B. subtilis ClpP, FRET peptide cleavage, 20 min; Potency, µM (highest dose often 57.5 µM), inactives show at the top dose activity change, negative = active; actives 1.9% (n = 340,000); AID 651965, 2013; active means well fitted falling curve with a large enough effect; inconclusive means small, poorly fitted or top-dose-only effect; inactive means no such curve, though single readings can be large or run the other way; further: the source files actives as falling curves though it sought activators and does not explain the sign; nearly all actives have a fitted effect of over 65% in size
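Purified B. subtilis ClpP, 10 microg/mL final in Tris/HCl pH8 with KCl, BSA, glycerol and Tween-20, cleaved an Abz/nitrotyrosine-quenched decapeptide. Fluorescence (ex 320, em 430) was read at 0 and 20 min at room temperature. Delta was normalized to 5.8 microM ADEP and DMSO/no-enzyme controls.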
DT40 TDP1 no CPT: qHTS for Inhibitors of human tyrosyl-DNA phosphodiesterase 1 (TDP1): qHTS in cells in absence of CPT | Potency, µM (top dose mostly 46.2 µM), without a hit: at the highest dose activity change, negative = growth inhibition, actives largely listed as inhibitors | actives 15% (n = 420,000) | AID 686978, 2013 | DT40 Tdp1-/- hTDP1 cells, no CPT, ATP luminescence, 48 h; further: on the % scale 0 is the no-effect control and ±100 the full control effect; nearly all actives have a fitted effect of over 55% in size
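Stably hTDP1-transfected Tdp1-null chicken DT40 cells were treated with library compounds minus camptothecin and grown for at least 48 hr at 37 °C, after which cellular ATP was quantified by luminescence.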
TDP1 cell CPT: DT40-hTDP1 cell growth loss with CPT. actives 12% (n = 420,000). AID 686979. chicken DT40 Tdp1-/-;hTDP1 cells + 20 nM CPT, ATP luminescence, 48 h. Potency, µM (highest dose often 46.2 µM), for the others: at the top dose activity change, negative = growth inhibition, most hits filed as inhibitors; further: on the % scale 0 is the no-effect control and ±100 the full control effect; nearly all actives have a fitted effect of over 55% in size
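Cell growth measured by CellTiter-Glo luminescence after a minimum 48 h, 37 C compound exposure with 20 nM CPT in Tdp1-knockout DT40 cells stably expressing hTDP1, seeded 400/well; qHTS titration format.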
TDP1 block: TDP1 (human) enzyme inhibition; Q9NUW8; recombinant TDP1, AlphaScreen DNA substrate cleavage; Potency, µM (top dose mostly 130 µM), for inactives: at the top dose activity change, negative = inhibition, most hits filed as inhibitors; actives 0.28% (n = 350,000); further: on the % scale 0 is the no-effect control and ±100 the full control effect; nearly all actives have a fitted effect of over 40% in size
Target sequence (Q9NUW8 whole entry, looked up): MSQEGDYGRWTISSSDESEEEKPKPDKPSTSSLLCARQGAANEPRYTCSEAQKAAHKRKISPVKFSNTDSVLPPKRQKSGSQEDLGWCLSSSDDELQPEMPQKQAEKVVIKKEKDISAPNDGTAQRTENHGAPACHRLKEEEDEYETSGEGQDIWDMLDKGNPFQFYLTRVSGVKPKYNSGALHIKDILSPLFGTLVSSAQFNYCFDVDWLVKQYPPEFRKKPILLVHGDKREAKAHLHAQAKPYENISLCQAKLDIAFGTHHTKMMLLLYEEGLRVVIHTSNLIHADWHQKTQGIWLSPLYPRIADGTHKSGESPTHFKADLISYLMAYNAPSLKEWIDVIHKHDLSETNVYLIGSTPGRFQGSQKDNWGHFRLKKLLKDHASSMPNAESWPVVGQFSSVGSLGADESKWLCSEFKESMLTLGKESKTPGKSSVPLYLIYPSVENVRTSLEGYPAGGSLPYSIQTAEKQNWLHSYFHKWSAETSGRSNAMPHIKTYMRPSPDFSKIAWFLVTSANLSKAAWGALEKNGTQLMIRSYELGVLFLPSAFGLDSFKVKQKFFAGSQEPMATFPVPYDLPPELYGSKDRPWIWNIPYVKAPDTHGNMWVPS
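E. coli-derived human Tdp1, 1 nM final. Cpd preinc 15 min RT; substrate 15 nM final, 5 min RT; AS bead mix 10 ug/ml final, 10 min RT. Signal loss = tyrosine-FITC cleavage. No-enzyme wells = max signal.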
Active calls of the source: *; ! = not active in a repeat; [ ] = remark or other dose. Compounds with a hit are over-represented: about 17% of the library has one in this group of screens. Unless noted, the call rests on the fitted dose curve; in most records, active means well fitted curve in the direction sought with a large enough effect; inconclusive means small, poorly fitted or top-dose-only effect, or another doubt; inactive means no such curve, though single readings can be large; an effect the other way counts as inactive or inconclusive. Potency means the concentration at half of the fitted maximal effect.

How did Cc1nc2ccccn2c1C(=O)N/N=C/c1ccc2c(c1)OCO2 do in these assays?
ClpP mod: -13.0%; DT40 TDP1 no CPT: inconclusive; TDP1 cell CPT: inconclusive; TDP1 block: 2.7%

Results for O=C(Nc1ccccc1C(=O)OCc1cc(=O)n2c3c(sc2n1)CCCC3)c1cccc(Cl)c1 ?
ClpP mod: 4.8%; DT40 TDP1 no CPT: inconclusive; TDP1 cell CPT: inconclusive; TDP1 block: 1.2%

What do the screens show for `COc1ccccc1C(=O)Nc1c(C(=O)NC(C)(C)C)oc2ccccc12`?
ClpP mod: 33.2%; DT40 TDP1 no CPT: 23.1µM*; TDP1 cell CPT: inconclusive; TDP1 block: -4.2%

Results for CCC(C(=O)O)n1ccc2cc(S(=O)(=O)N3CCCCC3)ccc21 (centres undefined) ?
ClpP mod: -0.4%; DT40 TDP1 no CPT: -8.6%; TDP1 cell CPT: -3.5%; TDP1 block: 2.5%

What do the screens show for `CC[C@]1(c2ccccc2)C(=O)N(C(=O)OC)N1C(=O)OC`?
ClpP mod: -2.2%; DT40 TDP1 no CPT: 16.4µM*; TDP1 cell CPT: 20.6µM*

What do the screens show for `O=C(O)c1cc(F)c(S(=O)(=O)N2CCN(S(=O)(=O)c3ccc4c(c3)OCCO4)CC2)cc1F`?
TDP1 block: -4.4%

How did CCOC(=O)c1[nH]c2ccc(F)cc2c1NC(=O)Nc1ccccc1OC do in these assays?
ClpP mod: -3.7%; DT40 TDP1 no CPT: inconclusive; TDP1 cell CPT: -12.8%; TDP1 block: 6.2%

What do the screens show for `CCc1ccc(NC(=O)c2cc(S(=O)(=O)NC3CCCC3)ccc2F)cc1`?
ClpP mod: -2.9%; DT40 TDP1 no CPT: 16.4µM*; TDP1 cell CPT: 13µM*; TDP1 block: 5.2%

How did COc1ccc(S(=O)(=O)Nc2ccc(Nc3ccccc3)cc2)cc1 do in these assays?
ClpP mod: -0.3%; DT40 TDP1 no CPT: inconclusive; TDP1 cell CPT: 20.6µM*

What do the screens show for `CN(C)c1ccc(CC(=O)N2CCCC(c3cc(C(=O)Nc4ccccc4)no3)C2)cc1` (centres undefined)?
ClpP mod: -5.3%; DT40 TDP1 no CPT: inconclusive; TDP1 cell CPT: inconclusive

Results for CCC(CC)C(=O)Nc1ccc2nc(SCc3ccccc3)sc2c1 ?
ClpP mod: -3.5%; DT40 TDP1 no CPT: 16.4µM*; TDP1 cell CPT: 16.4µM*; TDP1 block: -8.9%

Results for Cc1ccccc1C1(CC(=O)N2CCN(C)CC2)CC(=O)N(Cc2ccncc2)C1=O (centres undefined) ?
DT40 TDP1 no CPT: -1.1%; TDP1 cell CPT: -12.7%[9.04 µM]

Results for O=[N+]([O-])c1ccc(S(=O)(=O)CC(CN2CCOCC2)N2CCOCC2)cc1 (centres undefined) ?
DT40 TDP1 no CPT: inconclusive; TDP1 cell CPT: inconclusive; TDP1 block: 5.5%

Results for COc1ccc([N+](=O)[O-])c(OC)c1C(=O)Nc1ccc(F)cc1F ?
DT40 TDP1 no CPT: 0.9%; TDP1 cell CPT: 0.5%; TDP1 block: 7.5%

What do the screens show for `CN(C)c1ccc(/C=C/C(=O)c2cccnc2)cc1`?
DT40 TDP1 no CPT: -28.6%; TDP1 cell CPT: 5.9%

How did O=c1c2sc3ccccc3c2n(Cc2cccc(Cl)c2)c(=O)n1Cc1ccco1 do in these assays?
ClpP mod: 3.1%; DT40 TDP1 no CPT: 23.1µM*; TDP1 cell CPT: 20.6µM*; TDP1 block: 0.0%

Results for Cc1cccc(NC(=O)c2c(C)oc3ncn(CC(C)C)c(=O)c23)n1 ?
ClpP mod: -0.1%; DT40 TDP1 no CPT: 9.2µM*; TDP1 cell CPT: 10.3µM*; TDP1 block: 0.0%

How did Oc1ccc(C[C@H]2CNC(=S)N2C[C@H]2CCCN2C[C@H](Cc2ccccc2)N2C[C@H](Cc3ccc(O)cc3)N(CCc3ccccc3)C2=S)cc1 do in these assays?
ClpP mod: -2.4%; DT40 TDP1 no CPT: 4.11µM*; TDP1 cell CPT: 7.31µM*

What do the screens show for `COC1=C2C[C@@H](C)C[C@H](OC)[C@H](O)[C@@H](C)/C=C(\C)[C@H](OC(N)=O)[C@@H](OC)/C=C\C=C(/C)C(=O)NC(=CC1=O)C2=O`?
TDP1 block: 6.2%

Results for CN1C(=O)C(C)(C)c2cc(S(=O)(=O)N3CCCC(C(=O)NCc4ccccc4Cl)C3)ccc21 (centres undefined) ?
ClpP mod: 0.2%; DT40 TDP1 no CPT: 23.1µM*; TDP1 cell CPT: inconclusive

Results for CCCCOCCCNC(=O)C[C@@H]1C[C@@]2(C(=O)OCC)CCCC=C2N(Cc2ccc3c(c2)OCO3)C1=O ?
ClpP mod: -3.9%; DT40 TDP1 no CPT: inconclusive; TDP1 cell CPT: 6.51µM*

How did COc1ccc(-c2cc(NC=O)c3ncc(-c4ccc(OC)c(OC)c4)n3c2)c(OC)c1 do in these assays?
ClpP mod: -28.1%; DT40 TDP1 no CPT: 0.0326µM*; TDP1 cell CPT: 0.0411µM*

How did CCCn1c(SCC(=O)NC(=O)NCc2ccco2)n[nH]c1=O do in these assays?
TDP1 block: 44.7µM*

Results for CCCNC(=O)C1(C)CCN(Cc2ccc(C)c3ccccc23)C1 (centres undefined) ?
ClpP mod: -2.5%; DT40 TDP1 no CPT: 23.1µM*; TDP1 cell CPT: inconclusive

Results for CCCn1cnc2cc(NC(=O)c3cccs3)ccc21 ?
ClpP mod: -0.4%; DT40 TDP1 no CPT: -2.2%; TDP1 cell CPT: -9.9%; TDP1 block: 1.3%

Results for CO/N=C/C(C#N)=C/c1cc(C(=O)c2ccccc2)cn1C ?
DT40 TDP1 no CPT: 20.6µM*; TDP1 cell CPT: -20.1%; TDP1 block: 2.5%

How did COc1cccc(C(=O)Nc2cc3cc(OC)ccc3oc2=O)c1 do in these assays?
ClpP mod: -1.5%; DT40 TDP1 no CPT: 1.0%; TDP1 cell CPT: -31.3%; TDP1 block: -3.1%[12.3 µM]

How did CC(C)c1nnc(NC(=O)c2ccc3c(c2)OCO3)s1 do in these assays?
ClpP mod: 1.1%; DT40 TDP1 no CPT: -12.3%; TDP1 cell CPT: 3.9%; TDP1 block: -2.5%

What do the screens show for `COc1ccc(/C=C2\SC(=S)N(CC(=O)N3CCN(C)CC3)C2=O)cc1`?
ClpP mod: 0.9%; DT40 TDP1 no CPT: 20.6µM*; TDP1 cell CPT: inconclusive; TDP1 block: 4.2%

Results for Cn1nc(C(=O)NCCCN2CCCCC2)c2c1-c1ccccc1S(=O)(=O)C2 ?
ClpP mod: -13.9%; DT40 TDP1 no CPT: 8.7%; TDP1 cell CPT: 9.1%; TDP1 block: 3.6%

How did CN(C)Cc1csc(Nc2ccc(C(=O)c3ccccc3)cc2)n1 do in these assays?
ClpP mod: -3.5%; DT40 TDP1 no CPT: inconclusive; TDP1 cell CPT: 18.4µM*

Compound activity (PubChem BioAssay)
